This is part of a sample that, as a whole, favours compounds with a hit. Of some 83,000 tested, about 20% had one in any assay.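 A percent growth of 40 corresponds to 60% growth inhibition; 0 means no net growth; -100 means all cells died. Active threshold: below 10.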 Values without a mark were called inactive. Active and inactive are the calls of the source.
Each compound was assayed on M14 melanoma (assay: NCI-60 one-dose screen, 48 h (100 = growth as untreated, 0 = no growth, -100 = all killed)). Details: 10 µM unless noted.
Description: Growth inhibition of the M14 human tumor cell line is measured as a screen for anti-cancer activity. Cells are grown in 96 well plates and exposed to the test compound for 48 hours. Compounds are tested at a single concentration, which is 10^-5 M for most compounds. The reported endpoint is percent growth (GI% or GIPRCNT), where numbers from 0 - 100% represent growth inhibition, and numbers from -100% - 0 represent cell death. For example, a value of 40 represents 60% growth inhibition. A value of 0 means no net growth occurred over the course of the experiment. A value of -40 indicates 40% of cells at the beginning of the experiment died by the end of the experiment. A value of -100 means all cells are dead at the end of the experiment.
NCI-60 Human Tumor Cell Lines Screen was performed using the standard one-dose NCI protocol, which is described in more detail at https://dtp.cancer.gov/discovery_development/nci-60/default.htm.
Compounds with GIPRCNT values below 10 were considered active. Activity score was based on GIPRCNT using the following formula: […]
Score is 0 for GIPRCNT values of 100 or above, 50 for GIPRCNT values of 0, and 100 for GIPRCNT values of -100.

Structure (SMILES)	growth
COC(=O)C[Se]C(=O)c1ccccc1OC(C)=O	49.3%
C[As](=O)(O)c1ccc(C(=O)O)cc1	104%
O=C(Nc1ccc(S(=O)(=O)F)cc1)Oc1ccccc1	110%
CCOc1cc(/C=N\Nc2nnc(C)n2N)c(C)cc1N(CCCl)CCCl	13.8%
C[CH2][Pb]([CH2]C)([CH2]C)[O]C(=O)c1ccc(N)cc1	60%
S=P(N1CCCCCC1)(N1CC1)N1CC1	103%
COc1cc(NCCCCCN=C(N)N)c2ncccc2c1	99.3%
COC(=O)C(=[N+]=[N-])C(=O)OC	103%
NC(=O)SCC(=O)Nc1ccc([As](=O)(O)O)cc1	89.7%
CCOC(=O)/C(C#N)=C/c1ccc(N(CCCl)CCCl)cc1	105%
CNC(=O)Oc1cccc(OC)c1	107%
c1ccc(CCN2CCCCC2Cc2ccccc2)cc1 (stereo not given)	94.7%
COc1ccc2c(c1)NC1=C(C(=O)OC1)C2c1cc(OC)c(OC)c(OC)c1 (stereo not given)	6.44% (active)
CC(=O)[O][Hg][c]1nc2c(c(=O)n(C)c(=O)n2C)n1C	101%
C[C@]12CC[C@@H]3C4=C(CC[C@H]3[C@@H]1CC[C@@H]2O)CC(=O)CC4	107%
CNC(=O)Oc1cc(C(C)C)ccc1Sc1ccc(C(C)C)cc1OC(=O)NC	89.2%
CC(/C=N/N=C(N)N)=N\N=C(N)N	80.3%
N#[N+]c1nc2nc(N)[nH]c(=O)c2[nH]1	100%
CC(=O)Nc1ccc(C=C2C(=O)NC(=O)NC2=O)cc1	106%
O=C(N/N=C/c1ccc(N(CCCl)CCCl)cc1)c1cc(=O)[nH]c(=O)[nH]1	103%

Structure (SMILES)	growth
CCN(CC)c1ccc(C=C2C(=O)NC(=S)NC2=O)cc1	102%
C=CC(=O)NC(O)C(Cl)(Cl)Cl (stereo not given)	98.2%
Oc1ccccc1OB(Oc1ccccc1O)N(CCCl)CCCl	85.2%
O=C1NC(=O)C(=Cc2cn(Cc3ccccc3)c3ccccc23)C(=O)N1	99.5%
O=C(CCl)NCNC(=O)CCl	91.5%
c1ccc2nc(OCCN3CC3)ccc2c1	86.5%
CCCCN(CCCC)CC(O)c1ccccc1 (stereo not given)	100%
[N-]=[N+]=NC(C(=O)O)c1ccccc1 (stereo not given)	101%
COc1ccc(/C=C\c2cc(OC)c(OC)c(OC)c2)cc1N/C=C\C(=O)c1c[nH]c2ccccc12	11.3%
COC[CH2][Hg][C]#[C][Hg][CH2]COC	73.2%
CC12CCC(=O)C=C1C(O)CC1C2CCC2(C)C(O)CCC12 (stereo not given)	105%
c1cnc2c(c1)ccc1ncccc12	91%
COc1cc(/C=C\c2cc(OC)c(OC)c(OC)c2)cc(N/C=C\C(=O)c2ccc(OC(F)(F)F)cc2)c1OC	-4.87% (active)
O=C(O)c1[nH]c(=O)[nH]c(=O)c1F	86.6%
O=C1NC(=O)C(CN2C(=O)C3(c4ccccc42)[C@H](Cl)C(=O)N3c2ccccc2)C(=O)N1 (stereo not given in full)	105%
C[C@@H]1CC[C@@H]2[C@@H]1[C@H](OC(=O)/C=C/C1CCCCC1)[C@]1(C3CCCCC3)C[C@@H](OC(=O)CO)[C@@]2(C)O1	65.2%
N#CC1=C(N)Oc2cc3c(cc2C1c1cccs1)OCO3 (stereo not given)	15.1%
COC1=CC(=O)OC(CCc2ccc3c(c2)OCO3)C1 (stereo not given)	104%
CC1(C)CC2(CC(C)(C)c3cc(O)c(O)cc32)c2cc(O)c(O)cc21	98.1%
CCN1CC2(CN(CC)C1=S)C(=O)NC(=O)NC2=O	88.9%
